# This is a sample that favours compounds with a hit; in the whole collection about 1% have one here.
# PriA SSB inh: inhibitors of Klebsiella pneumoniae PriA binding to SSB C-terminal tail, primary screen, biochemical, AlphaScreen | inhibition, % at 33 µM | AlphaScreen SSBct-PriA binding, biotinylated peptide | PriA–SSB C-terminal tail interaction (Klebsiella pneumoniae) | AID 1272365, 2023 | hit rate 0.6% among 430,000; in the data active means inhibition mostly above about 37%, no sharp cut-off; inactive means mostly below about 20%;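 further: plate controls were negative control peptide for no effect and reference peptide for full effect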
# Sa ugtP lethal: growth inhibition of ugtP-null S. aureus, primary screen, RN4220 ugtP deletion, OD600 | 16 h | growth inhibition, % (concentration not given with the values) | hit rate 0.54% among 330,000 | AID 1259309, 2017; in the data active means growth inhibition above about 68%;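 further: plate controls were untreated wells for no effect and antibiotic for full effect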
# Sa RN4220 lethal: growth inhibition of S. aureus RN4220, primary screen, OD600. AID 1259311, 2017. inhibition, % (test concentration not listed). 16 h. hit rate 0.33% among 330,000; in the data active means inhibition above about 85%;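 further: plate controls were untreated cells for no effect and reference antibiotic for full effect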
# * = called active by the depositor; nt = no result shown; + = active, no number; ! = not confirmed by another sample.
SMILES,PriA SSB inh,Sa ugtP lethal,Sa RN4220 lethal
FC(F)(F)c1cnc(NNC(=S)Nc2ccc(Cl)cc2)c(Cl)c1,7.9,70.0,92.4*
c1ccc(Nc2scc(-c3ccccc3)[n+]2Cc2ccco2)cc1,3.8,22.4,-6.5
O=C(CC(c1ccccc1)c1ccccc1)NCCn1nc(-c2ccncc2)ccc1=O,-9.0,nt,nt
O=[N+]([O-])c1ccc(O)c(C2N(c3ccccc3)CCN2c2ccccc2)c1,-3.0,nt,nt
Cc1ccc(N2CCCS2(=O)=O)cc1NS(=O)(=O)c1cnn(C)c1,-1.0,nt,nt
COC(=O)C1CC(Oc2ccccc2F)CN1C(=O)CCc1c(C)noc1C (stereo not drawn),-6.0,nt,nt
CC(=O)N1c2ccccc2CC1C(=O)O (stereo not drawn),7.0,nt,nt
CO[C@@]1(NC(=O)C2SC(=C(C(N)=O)C(=O)O)S2)C(=O)N2C(C(=O)O)=C(CSc3nnnn3C)CS[C@@H]21 (stereo partly drawn),-5.2,nt,nt
O=C1NC(=S)S/C1=C\c1ccccc1F,5.0,nt,nt
COc1cc(NC(=O)Nc2ccccc2)c(OC)cc1NC(=O)CN1CCCCC1,42.0*,4.1,4.0
CC1(C)CC[C@]2(C(=O)O)CC[C@]3(C)C(=CCC4[C@@]5(C)CCC(O)C(C)(C)C5CC[C@]43C)C2C1 (stereo partly drawn),nt,91.3*!,81.1
CN(C)CCN(C(=O)c1ccc(S(=O)(=O)N(C)c2ccccc2)cc1)c1nc2cc3c(cc2s1)OCO3,36.0*,1.7,1.2
C[C@](O)(CCc1ccccc1)CNS(=O)(=O)c1ccccc1Br,0.0,nt,nt
O=C(NCc1cc(-c2ccncc2)n(C2CCCC2)n1)c1ccc(Cl)s1,-11.0,nt,nt
Brc1ccc(-c2cn3c(n2)CCc2ccc4cccnc4c2-3)cc1,53.4*,-12.8,2.9
CCN(Cc1ccccc1)S(=O)(=O)c1ccc(C(=O)Nc2nnc(C3=COCCO3)o2)cc1,-11.0,nt,nt
CN(C)CCCN(C(=O)COc1ccccc1)c1nc2cc3c(cc2s1)OCCO3,5.5,15.4,2.5
CCOc1cc(C(=O)N2CCN(c3ccc(N4CCOCC4)nn3)CC2)cc(OCC)c1OCC,-33.0,nt,nt
CC(=O)OCC1=C(C(=O)OC(C)(C)C)N2C(=O)[C@@H](NC(=O)Cc3ccccc3)[C@H]2SC1,-7.2,93.6*,95.7*
CCCN1CCCc2cc(CCNS(=O)(=O)c3ccc(Cl)s3)ccc21,+!,nt,nt
CCCCCn1c(NS(=O)(=O)c2ccc(C)cc2)c(S(=O)(=O)c2ccc(C)cc2)c2nc3ccccc3nc21,67.0*,nt,nt
COC(=O)c1c(-c2ccc(OC)cc2)sc2ccc(-c3ccc4c(c3)OCO4)cc12,-6.9,5.7,1.1
CSc1ccccc1NC(=O)C(=O)NCC1CCN(c2nc3ccccc3s2)CC1,-4.0,nt,nt
Cc1ccc(-n2ncc3c2ncn2c(C)nnc32)c(C)c1,4.0,nt,nt
O=C(NCCn1cnc2ccsc2c1=O)c1cc(C2CC2)on1,38.0*,nt,nt
SMILES,PriA SSB inh,Sa ugtP lethal,Sa RN4220 lethal
CCCCCCCCCCCCCCCC(=O)OC(CC(=O)O)C[N+](C)(C)C (stereo not drawn),-22.1,99.0*,41.7
CSc1cccc2sc(NC(=O)CSC(C)=O)nc12,-5.0,nt,nt
CN(C)S(=O)(=O)c1ccc(SCC(=O)Nc2cccc(S(=O)(=O)N3CCCC3)c2)nc1,7.5,-5.9,1.8
CCS(=O)(=O)N1CCc2nc(-c3ccccc3)sc2C1,91.0*,-7.2,-0.1
Cn1cccc1C(=O)OCc1ccc(C(C)(C)C)cc1,-11.2,94.2*,-4.2
CCCCc1ccc(NC(=O)c2ccc3nccnc3c2)cc1,-11.0,nt,nt
Cn1c(NC(=O)CCc2ccccc2)cc(=O)n(C)c1=O,46.0*,11.0,8.6
CCN1/C(=C/C=C/C=C/C=C/c2sc3ccccc3[n+]2CC)Sc2ccccc21,nt,98.1*,91.6*
CCS(=O)(=O)c1nc2ccccc2n1CC(=O)N1CCCCC1,2.2,0.2,1.5
CCOC(=O)C1=C(C)NC2=C(C(=O)c3ccccc32)C1c1cccc2ccccc12 (stereo not drawn),-0.8,34.0,-2.3
Cc1ccccc1-c1cc2c(=O)n(CC(=O)c3ccc4c(c3)OCO4)ccn2n1,-1.0,nt,nt
CC(=NNC(=O)c1ccccc1)c1c(C)[nH]n(-c2ccccc2)c1=O,-2.5,-6.5,7.5
COCCn1nnn(-c2ccc(NS(=O)(=O)c3cc(C)ccc3OC)cc2)c1=O,-15.0,nt,nt
O=[N+]([O-])c1ccc(F)c2ncccc12,27.4,nt,nt
CN1CCN(S(=O)(=O)c2cccc(C(=O)Nc3nc(-c4ccccc4)cs3)c2)CC1,7.3,18.6,4.5
CN(C)CCCN(C(=O)c1ccc(C(=O)c2ccccc2)cc1)c1nc2cc3c(cc2s1)OCCO3,41.0*!,-1.6,-4.9
ON=Cc1cc(Br)ccc1OCc1ccccc1F,-23.5,87.4*,6.2
CC(=O)COc1ccc2c(c1)O/C(=C\C1=Cc3ccccc3OC1)C2=O,-5.0,nt,nt
Cc1nc(N2CCC(C)CC2)c2c(C)c(C(=O)Nc3ccc(Br)cc3C)sc2n1,11.0,nt,nt
O=C(NC(=S)Nc1ccc(N2CCOCC2)cc1)c1ccccc1,-3.0,46.0,4.1
Cc1cc(Cl)ccc1NC(=O)CSc1cccc2cccnc12,46.5,nt,nt

# Source: PubChem BioAssay (several laboratories)
